Results reported in PubChem BioAssay AID1159580 (chemical genetic matrix, 2015).
Hit rate of the full screen: of about 5,500 compounds, about 2,000 (36%) were called active. Inconclusive results (about 18%) are left out. Rule as the data show it: active = normalized growth mostly below about 0.91 (no sharp cut-off); inconclusive = no clear call, values can overlap the other calls; inactive = mostly above about 0.92. The list shows a part of the results.

Assay: chemical genetic growth profiling, strain panel (AID 1159580);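 also: tested at 20 µM; growth read once vehicle control cultures reached saturation at 30 °C; 1 = growth at the plate median or of vehicle wells; lower values mean less growth of the strain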
Conditions: growth OD

Measured: normalized growth

CCOC(=O)c1nnc2cc(C)nn2c1C
inactive: S. cerevisiae deletion strains, locus YAL013W, strain DEP1, stronger effect = lower value 0.981 | S. cerevisiae deletion strains, locus YBR229C, strain ROT2, stronger effect = lower value 1.01 | S. cerevisiae deletion strains, locus YDL101C, strain DUN1, stronger effect = lower value 0.98 | S. cerevisiae deletion strains, locus YDR150W, strain NUM1, stronger effect = lower value 0.951 | S. cerevisiae deletion strains, locus YEL061C, strain CIN8, stronger effect = lower value 1 | S. cerevisiae deletion strains, locus YGR078C, strain PAC10, stronger effect = lower value 1 | S. cerevisiae deletion strains, locus YHR030C, strain SLT2, stronger effect = lower value 1.01 | S. cerevisiae deletion strains, locus YHR087W, strain rtc3, stronger effect = lower value 1 | S. cerevisiae deletion strains, locus YJR043C, strain POL32, stronger effect = lower value 0.987 | S. cerevisiae deletion strains, locus YJR075W, strain HOC1, stronger effect = lower value 1.03 | S. cerevisiae deletion strains, locus YKL190W, strain CNB1, stronger effect = lower value 0.995 | S. cerevisiae deletion strains, locus YLR039C, strain RIC1, stronger effect = lower value 1.04 | S. cerevisiae deletion strains, locus YLR058C, strain SHM2 (second series), stronger effect = lower value 1.01 | S. cerevisiae deletion strains, locus YLR085C, strain ARP6, stronger effect = lower value 1 | S. cerevisiae deletion strains, locus YLR262C, strain YPT6, stronger effect = lower value 1.06 | S. cerevisiae deletion strains, locus YML094W, strain GIM5, stronger effect = lower value 0.968 | S. cerevisiae deletion strains, locus YMR219W, strain ESC1, stronger effect = lower value 1 | S. cerevisiae deletion strains, locus YMR263W, strain SAP30, stronger effect = lower value 0.95 | S. cerevisiae deletion strains, locus YMR307W, strain GAS1, stronger effect = lower value 0.989 | S. cerevisiae deletion strains, locus YNL128W, strain TEP1, stronger effect = lower value 1.01 | S. cerevisiae deletion strains, locus YNL153C, strain GIM3, stronger effect = lower value 0.988 | S. cerevisiae deletion strains, locus YNL298W, strain CLA4 (second series), stronger effect = lower value 1.03 | S. cerevisiae deletion strains, locus YNL322C, strain KRE1, stronger effect = lower value 1 | S. cerevisiae deletion strains, locus YNR030W, strain Alg12, stronger effect = lower value 1.03 | S. cerevisiae deletion strains, locus YPL055C, strain LGE1, stronger effect = lower value 0.923 | S. cerevisiae deletion strains, locus YPL241C, strain CIN2, stronger effect = lower value 0.986 | S. cerevisiae deletion strains, locus YPR135W, strain CTF4, stronger effect = lower value 1 | S. cerevisiae strains, strain wild type, stronger effect = lower value 1.02
